# PTHR1 ag: agonists of human PTHR1 parathyroid hormone receptor; Potency, µM (top dose mostly 115 µM), usual class: activators; HEK293 GP2 PTHR1 cells, GloSensor cAMP luminescence, 1 h; actives 0.075% (n = 410,000); note: nearly all actives have a fitted effect of over 55% in size
# Target sequence (Q03431 whole entry, looked up): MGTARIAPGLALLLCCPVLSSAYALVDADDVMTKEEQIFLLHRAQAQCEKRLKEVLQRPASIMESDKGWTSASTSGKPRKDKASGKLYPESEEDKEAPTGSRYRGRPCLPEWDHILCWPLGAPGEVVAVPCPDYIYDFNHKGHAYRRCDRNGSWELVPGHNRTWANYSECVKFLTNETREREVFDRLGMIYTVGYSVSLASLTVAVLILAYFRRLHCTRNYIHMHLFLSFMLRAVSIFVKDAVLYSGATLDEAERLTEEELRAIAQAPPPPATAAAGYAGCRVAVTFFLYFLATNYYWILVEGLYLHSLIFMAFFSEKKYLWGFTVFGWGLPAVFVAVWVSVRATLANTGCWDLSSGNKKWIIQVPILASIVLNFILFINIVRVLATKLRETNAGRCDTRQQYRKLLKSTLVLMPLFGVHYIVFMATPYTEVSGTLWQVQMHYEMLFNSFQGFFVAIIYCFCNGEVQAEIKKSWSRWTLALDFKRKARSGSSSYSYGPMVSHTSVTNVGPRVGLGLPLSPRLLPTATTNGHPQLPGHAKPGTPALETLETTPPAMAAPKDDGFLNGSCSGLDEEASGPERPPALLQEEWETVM
#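 HEK-293-derived GP2 cells expressing PTHR1 and a GloSensor cAMP reporter, 3,000/well, plated overnight, given luciferin plus IBMX (each 0.5 mM as added) for 1 h at 37 °C, then compound for 1 h at 37 °C. Luminescence was read after 15 min at room temperature.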
# EPAC2 agonist: agonists of human EPAC2 (RAPGEF4); Q8WZA2; EPAC2 activation, biochemical qHTS; response scale: 100% = 6.5 mM cAMP response; Potency, µM (titrated, usually from 154 µM), usual class: activators; actives 0.079% (n = 360,000); AID 720711; note: nearly all actives have a fitted effect of over 50% in size
#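 Readout is BODIPY fluorescence (480 nm excitation, 540 nm emission), which falls as labeled GDP is exchanged off Rap1B. EPAC2 at 100 nM acted on 250 nM RAP1B-BODIPY-GDP with 50 uM GDP present.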
# EPAC2 antag: EPAC2 (human) antagonism | Q8WZA2 | EPAC2 GEF exchange of Rap1B-BODIPY-GDP, fluorescence | Potency, µM (highest dose often 114 µM), actives largely listed as inhibitors | actives 0.18% (n = 360,000) | AID 720708; note: nearly all actives have a fitted effect of over 45% in size
# EPAC1 agonist: EPAC1 (human) agonism | O95398 | EPAC1 agonist qHTS, biochemical assay; response scale: 100% = response to 6.5 mM cAMP | Potency, µM (top dose mostly 154 µM), actives largely listed as activators | actives 0.073% (n = 360,000); note: nearly all actives have a fitted effect of over 60% in size
#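 Compounds were pinned as a concentration titration into mixtures of EPAC1 (100 nM), BODIPY-GDP-loaded Rap1B (250 nM) and GDP (50 uM). After 5 min at room temperature, fluorescence was followed for 30 min; activity was scaled to 6.5 mM cAMP.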
# EPAC1 antag: EPAC1 (human) antagonism; AID 720709; EPAC1 GEF assay, Rap1b-BODIPY-GDP exchange fluorescence; actives 0.14% (n = 360,000); O95398; Potency, µM (titrated, usually from 115 µM), most hits filed as inhibitors; note: nearly all actives have a fitted effect of over 50% in size
# TSHR antag: antagonists of human thyroid stimulating hormone receptor; P16473; TSHR-expressing cells, TSH-stimulated cAMP HTRF, 2 h; stronger effect = lower value; activity change, negative = inhibition, % at 11.5 µM; actives 0.2% (n = 330,000); AID 504810;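 active = activity change below a set negative limit, meaning inhibition stronger than a set level, cut at about -70% in these data; inconclusive = activity change between two set negative limits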
#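 Competitive HTRF cAMP read-out (cryptate anti-cAMP antibody, cAMP-d2; 30 min, room temperature) in freshly harvested TSHR cells. Compounds added before TSH at EC80 (4nM final), followed by 2 hours' incubation at 37 deg C.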
# Hits are given with their value; – = inactive; ? = inconclusive; · = no result given; ! = not active in a repeat. In the library only some 0.5% were active in any assay of this set; here they are far more common. Unless noted, calls come from the whole dose curve; as a rule, active = well fitted curve in the direction sought with a large enough effect; inconclusive = small, poorly fitted or top-dose-only effect, or another doubt; inactive = no such curve, though single readings can be large; an effect the other way counts as inactive or inconclusive.
SMILES,PTHR1 ag,EPAC2 agonist,EPAC2 antag,EPAC1 agonist,EPAC1 antag,TSHR antag
CN(C)c1ccc(NC(=O)COC(=O)c2ccc3c(c2)OCO3)cc1,–,–,–,–,–,–
Cc1ccc(C(=O)NCC(=O)N2CCCCCCC2)cc1C,–,–,–,–,–,–
Cc1ccc(S(=O)(=O)N2CCC(C(=O)Nc3cc(C(F)(F)F)ccc3N3CCOCC3)CC2)cc1C,–,–,–,–,–,–
O=C(O)c1cccc(Nc2ncnc3ccc(Br)cc23)c1,8.91µM!,–,–,–,–,–
CCCN1C(=O)/C(=C/C=C2\N(CC)c3ccccc3C2(C)C)SC1=S,–,–,–,–,–,–
COc1ccccc1-n1c(=O)c(C#N)c(-c2ccc([N+](=O)[O-])cc2)c2cc(C(=O)c3cc(F)ccc3O)cnc21,–,–,–,–,–,–
CN(C)c1ccc(NC(=O)Cn2c(SCc3ccc(F)cc3)nc3cccnc32)cc1,50.1µM,·,·,·,·,·
CCCN1CCc2c(sc(NC(=O)c3ccc(S(=O)(=O)N(C)c4ccccc4)cc3)c2C(N)=O)C1,–,112µM,–,–,–,–
O=S(=O)(NCCSc1ccccc1)c1ccc(F)cc1,–,–,–,–,–,–
O=[N+]([O-])c1ccccc1S(=O)(=O)c1ccccc1,–,–,–,–,–,–
CC(NC(=O)Nc1ccc(O)cc1)(C(F)(F)F)C(F)(F)F,–,–,?,–,79µM,–
CNc1ccc(Cl)cc1S(=O)(=O)c1ccccc1[N+](=O)[O-],–,–,63µM,–,–,·
O=C(NS(=O)(=O)c1ccc2ccc(S(=O)(=O)NCCSc3ccccc3)cc2c1)c1cccc2ccccc12,–,–,?,–,56µM,·
Cc1cccn2c(=O)c3cc(C#N)c(=NC(=O)c4ccccc4)n(Cc4ccco4)c3nc12,–,–,?,–,89.1µM,·
CCN(CC)S(=O)(=O)c1ccc2c(c1)N(CC(=O)Nc1ccc(NC(C)=O)cc1)C(=O)CO2,–,–,–,–,–,–
Clc1ccc(C2Nc3cccc4cccc(c34)N2)c(Cl)c1,–,–,10µM,–,–,·
O=C(N/N=C\c1c(O)ccc2ccccc12)c1ccc(S(=O)(=O)N2CCCCC2)cc1,–,100µM,–,–,–,–
CCn1c(=S)sc2c(=O)n(CC(=O)Nc3ccccc3)c(C)nc21,–,–,–,–,–,–
Cc1ccc(S(=O)(=O)N2CCCCC2)cc1C(=O)NCCC1=CCCCC1,–,–,–,112µM,–,–
CC(=O)Nc1ccc(N2C(=O)c3cccc4c(O)ccc(c34)C2=O)cc1,–,112µM,–,89.1µM,?,–
COCCCn1c(=NC(=O)c2ccccc2)c(C#N)cc2c(=O)n3cccc(C)c3nc21,–,–,–,–,–,–
Cc1cc(C)c(NC(=O)CSc2ccnc(=O)[nH]2)c(C)c1,–,·,·,·,·,·
O=C(NCCS(=O)(=O)NC1CCCC1)c1ccccc1,–,–,–,–,–,–
COc1ccc(-c2noc(CSc3nnc(-c4ccc(Cl)cc4)n3C)n2)cc1OC,–,·,·,·,·,·
COc1ccc(-n2nnnc2SCC(=O)NC2CCCC2)cc1OC,–,–,–,–,–,-92
SMILES,PTHR1 ag,EPAC2 agonist,EPAC2 antag,EPAC1 agonist,EPAC1 antag,TSHR antag
Cc1cccc(C)c1NC(=O)CNC(=O)c1ccc(NS(=O)(=O)c2ccc3[nH]c(=O)[nH]c3c2)cc1,–,–,–,–,–,–
CCc1nnc(NS(=O)(=O)c2ccc(NC(=O)c3ccccc3)cc2)s1,–,–,–,–,–,–
CC(/C=C1\SC(=S)N(NS(=O)(=O)c2ccc(C)cc2)C1=O)=C\c1ccccc1,–,–,35µM,–,40µM,–
COc1ccc(OC)c(CNC(=O)c2ccc(N3Cc4ccccc4Oc4ncccc43)s2)c1,–,·,·,·,·,·
Cc1cccc(NC(=O)CNC(=O)Cc2ccc(S(=O)(=O)N3CCOCC3)s2)c1C,–,–,–,–,–,–
Nc1c(C(=O)Nc2ccc(F)cc2)sc2nc(-c3cccs3)cc(C(F)(F)F)c12,–,·,·,·,·,·
O=C1/C(=C\c2cc([N+](=O)[O-])ccc2O)SC(=S)N1Cc1ccc(Cl)cc1,–,–,–,–,?,-83
O=C(O)CCCN1C(=O)/C(=C/c2cn(-c3ccccc3)nc2-c2cccs2)SC1=S,–,?,–,56µM,–,–
COc1ccc(/C=C2/SC(=S)N(c3ccc(S(=O)(=O)Nc4nccs4)cc3)C2=O)cc1,–,–,–,–,70.8µM,–
COC(=O)[C@]1(Cc2ccccc2)N[C@H](c2ccc(-c3ccccc3)cc2)[C@@H]2C(=O)N(C)C(=O)[C@@H]21,–,–,–,–,–,–
CCn1c(=S)sc2c(=O)n(CC(=O)Nc3ccccc3C(F)(F)F)c(C)nc21,–,–,–,–,–,-127.2
CCCN(CCC)CCNC(=O)CN1C(=O)COc2ccc(S(=O)(=O)N3CCC(C)CC3)cc21,–,·,·,·,·,·
CS(=O)(=O)N1N=C(c2ccco2)CC1c1ccc(Cl)cc1Cl (stereo not drawn),–,–,10µM,–,–,–
COc1ccccc1C(=O)COC(=O)/C=C/c1ccccc1,–,–,–,–,–,-92.8
CC(C)(C)N1CC(c2nc3ccccc3n2CCOc2ccccc2)CC1=O (stereo not drawn),–,10µM,–,–,–,–
O=C(O)c1[nH]c2ccccc2c1C(c1cc(Br)ccc1O)c1c(C(=O)O)[nH]c2ccccc12,–,–,–,–,44.7µM,–
O=C(O)COc1ccc(NC(=O)C(c2ccccc2)c2ccccc2)cc1,–,–,20µM,–,–,–
O=C(COc1ccc(F)cc1)Nc1nccs1,–,35µM,–,–,–,–
N#Cc1c(/N=C/c2ccco2)sc2c1CCC2,–,10µM,–,–,–,–
COc1cccc(C(=O)NC2CCCC2)c1,–,–,–,–,–,–
CN(C)c1ccc(C(=O)OCC(=O)Nc2ccc(S(N)(=O)=O)cc2)cc1,–,–,50.1µM,?,50.1µM,–
COC(=O)c1c(C)[nH]c(C(=O)COC(=O)CCNS(=O)(=O)c2cccc(C(F)(F)F)c2)c1C,?,–,–,–,–,–
COc1ccc(CC(=O)NNC(=O)c2ccc(Br)o2)cc1,–,–,–,–,–,–
COc1ccc(-n2nc(C(=O)Nc3ccc(C)cn3)c3c4ccccc4n(C)c3c2=O)cc1Cl,–,·,·,·,·,·
COc1ccc(/C=C/C(=O)Nc2ccc3nc4c(c(Nc5ccc(OC)c(OC)c5)c3c2)CCCC4)cc1,–,·,·,·,·,·

# Screening results from PubChem BioAssay.
